Measured values published in PubChem BioAssay (NCI).
This is part of a sample that, as a whole, favours compounds with a hit. Of some 79,000 tested, about 15% had one in any assay. No stated cut-off is given here; in the data, active means growth inhibition above about 70%; inactive means the rest.

Legend:
[1] = NCI Yeast Anticancer Drug Screen. Data for the rad50 strain (AID 155);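 further: 0% = growth of vehicle-only cultures of the same strain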; settings: S. cerevisiae rad50 strain growth inhibition; at 50.0 µM; stronger effect = higher value
In short: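 DNA repair mutant yeast, compound exposure, growth read-out; inhibition is taken relative to vehicle.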

[2] = NCI Yeast Anticancer Drug Screen. Data for the mec2-1 strain (AID 157); settings: S. cerevisiae mec2-1 strain, at 50.0 µM, stronger effect = higher value
In short: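 mec2-1 yeast strain, carrying an alteration in DNA damage repair or cell cycle control, was exposed to compounds; growth inhibition was measured relative to vehicle-treated controls.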

[3] = NCI Yeast Anticancer Drug Screen. Data for the sgs1 mgt1 strain (AID 161);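 further: 0% = growth of cultures given vehicle only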; settings: S. cerevisiae sgs1 mgt1 strain, at 50.0 µM, stronger effect = higher value
In short: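 Growth of a repair-deficient yeast mutant was monitored after compound treatment and expressed as inhibition relative to vehicle-treated cultures.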

[4] = NCI Yeast Anticancer Drug Screen. Data for the cln2 rad14 strain (AID 165);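 further: 0% = growth equal to vehicle treated cultures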; settings: S. cerevisiae cln2 rad14 strain, at 50.0 µM, stronger effect = higher value
In short: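 Yeast carrying cln2 and rad14 alterations (cell cycle control and DNA damage repair) were exposed to compounds. Growth inhibition was measured against vehicle-treated controls.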

[5] = NCI Yeast Anticancer Drug Screen. Data for the bub3 strain (AID 167); settings: S. cerevisiae bub3 mutant strain, at 50.0 µM, stronger effect = higher value
In short: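 In this screen, a yeast mutant lacking normal mitotic checkpoint function is challenged with compound. Relative growth versus vehicle gives the inhibition value.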

[6] = NCI Yeast Anticancer Drug Screen. Data for the mlh1 rad18 strain (AID 175); settings: S. cerevisiae mlh1 rad18 strain growth inhibition; at 50.0 µM; stronger effect = higher value
In short: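 Growth inhibition of the yeast strain was measured after compound exposure and expressed relative to vehicle-treated controls. The strain carries defined defects in DNA damage repair.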

Measured: growth inhibition

CCCOC(=O)O[C@H]1CC[C@@]2(C)C(=CC[C@H]3[C@@H]4CC[C@H]([C@H](C)CCCC(C)C)[C@@]4(C)CC[C@@H]32)C1
inactive: [1] -34.6% | [2] -31% | [3] -27.7% | [4] 3.9% | [5] -28.8% | [6] -34.4%

CN1C(=O)c2c(ccc3c2OCO3)C2C(O)Cc3cc4c(cc3C21)OCO4 (stereo unspecified)
inactive: [1] 6.85% | [2] 9.9% | [3] 21.8% | [4] 27.9% | [5] 7.15% | [6] -51%

O=C(Nc1ccccc1CC(O)c1ccc2c(c1)OCO2)c1ccccc1 (stereo unspecified)
inactive: [1] 19.1% | [2] -8.1% | [3] 3.65% | [4] -22.8% | [5] 11.6% | [6] 13.8%

O=C(O)c1ccc(N=NC2Sc3nc4ccccc4n3C2=O)cc1 (stereo unspecified)
inactive: [1] 16.7% | [2] -13.8% | [3] 15.7% | [4] -8.9% | [5] 11.2% | [6] 44.2%

CCN(CC)c1ccc(-c2c3ccccc3nc3ccccc23)cc1
inactive: [1] -5.05% | [2] -7.75% | [3] 7.45% | [4] -12.4% | [5] -17.1% | [6] -3.5%

CCN(CC)C(=O)C1CCN(Cc2ccc3c(c2)CCC3)CC1
inactive: [1] -4.1% | [2] 42.5% | [3] -1.2% | [4] -16.6% | [5] 2.9% | [6] 3.95%

N#CC(c1ccc(O)cc1)N1CCN(C(C#N)c2ccc(O)cc2)CC1 (stereo unspecified)
inactive: [1] -1.5% | [2] 1% | [3] -33.2% | [4] -26.8% | [5] -25.2% | [6] -43.4%

CCOC(=O)c1c(C)c(C)cc(C)c1C
inactive: [1] -4.75% | [2] -7.6% | [3] -5.45% | [4] 6.15% | [5] 2.3% | [6] -10.8%

Cc1cccc(CBr)c1-c1c(C)cccc1CBr
inactive: [1] -19.2% | [2] 10.8% | [3] 10.1% | [4] -31.1% | [5] 27.6% | [6] -0.65%

COC(=O)C1(C(=O)OC)O[C@@H](c2ccccc2)[C@H]2C(=O)N(C)C(=O)[C@H]21
inactive: [1] 7.05% | [2] 0.9% | [3] 7.45% | [4] 8.8% | [5] -1.1% | [6] 13.8%

Cc1cc2c(C)[nH]nc2c(C(=O)O)c1C
inactive: [1] 6.85% | [2] -5.15% | [3] 6.35% | [4] 11.1% | [5] 3.2% | [6] 19.4%

COC(=O)c1c(-c2ccccc2)cn(C)c1C
inactive: [1] 16.9% | [2] 9.95% | [3] 12.8% | [4] 5.75% | [5] 6.6% | [6] -6.4%

O=C(O)CSC(=S)c1ccccc1
inactive: [1] 16.4% | [2] 19.8% | [3] 4% | [4] -5.7% | [5] -15.8% | [6] -12.9%

O=C1c2ccccc2C2(O)Nc3c(ccc4ccccc34)C12O (stereo unspecified)
inactive: [1] 2% | [2] -3.3% | [3] 10.6% | [4] -3.8% | [5] -16.9% | [6] 15.4%

C=C1CN(C2=NCCO2)C1
inactive: [1] -17.6% | [2] -39.6% | [3] -5.65% | [4] -12.9% | [5] -13.6% | [6] 4.05%

CCN(CC)CCOC(=O)c1cc(C(C)O)nc2ccccc12 (stereo unspecified)
inactive: [1] 0.6% | [2] 12.3% | [3] -10.5% | [4] 0.55% | [5] 21.6% | [6] -7.1%

COc1cc2c(cc1OC)C1=Cc3cc(OC)c(OC)cc3C(C)N1C=C2 (stereo unspecified)
inactive: [1] 6.15% | [2] -6.3% | [3] -26.6% | [4] -18.6% | [5] -23.9% | [6] -16.7%

CCOC(=O)NC1c2ccccc2Oc2ccccc21
inactive: [1] -4.5% | [2] -5.4% | [3] 4.95% | [4] -16.3% | [5] 11% | [6] 2.3%

Cc1ccc(S(=O)(=O)C(=S)SCc2ccccc2)cc1
inactive: [1] 38.5% | [2] 37.8% | [3] 59% | [4] 19.6% | [5] 35.4% | [6] 33%

N#CC(CCc1ccccc1[N+](=O)[O-])(CCc1ccccc1[N+](=O)[O-])C(N)=O
inactive: [1] 19.3% | [2] 5.55% | [3] 24.4% | [4] -18.4% | [5] 16.6% | [6] 39.1%

CCC1SC(N)=NC1c1ccccc1 (stereo unspecified)
inactive: [1] 22.2% | [2] 2.85% | [3] 31.9% | [4] 9.95% | [5] 14.1% | [6] 24.6%

COc1ccc(-c2cc3cc(CCCOC4OC(COC5OCC(O)C(O)C5O)C(O)C(O)C4O)cc(OC)c3o2)cc1OC (stereo unspecified)
inactive: [1] 31% | [2] 17.4% | [3] 34.6% | [4] 23.8% | [5] 8.8% | [6] 23.4%

O=C(O)CC(Cc1ccccc1)C(=O)O (stereo unspecified)
inactive: [1] 1% | [2] -3.45% | [3] -26.1% | [4] -17.8% | [5] -31.9% | [6] 2.05%

O=C(O)c1ccccc1Nc1ccccc1[N+](=O)[O-]
inactive: [1] -4% | [2] 22.5% | [3] 17.2% | [4] 8.15% | [5] 27.1% | [6] 17.6%

CC(=O)O[C@H]1CC[C@@]2(C)[C@@H](CC[C@@H]3[C@@H]2CC(=O)[C@]2(C)[C@@H]4[C@H](C[C@@H]32)O[C@]2(CC[C@@H](C)CO2)[C@H]4C)C1
inactive: [1] -11.7% | [2] -12.2% | [3] -11.8% | [4] -13.2% | [5] -34.6% | [6] 2.3%

COC(=O)c1cc2ccccc2n1C
inactive: [1] -25.7% | [2] -45.6% | [3] -30.9% | [4] 16.1% | [5] -6.95% | [6] -8.15%

CC(C)OCC(O)CNCCN (stereo unspecified)
inactive: [1] -30.8% | [2] -20.9% | [3] -7.9% | [4] -2.5% | [5] -21% | [6] -0.75%

NC1CC(=O)N(Cc2ccccc2)C1=O (stereo unspecified)
inactive: [1] 5.75% | [2] -7.9% | [3] -9.8% | [4] -11.6% | [5] -0.25% | [6] 2.4%

CCOc1ccc(NC(=O)CCc2nnc(SC)o2)cc1
inactive: [1] 20.5% | [2] -17.2% | [3] -4.75% | [4] -16.4% | [5] 29.1% | [6] 23.2%

N#CC1C=Cc2ccccc2N1C(=O)Oc1ccccc1 (stereo unspecified)
inactive: [1] 1.5% | [2] 14.3% | [3] 10.6% | [4] 18.6% | [5] -7.8% | [6] 16.6%

Cc1cnc(NCCCCCCNc2ncc(C)c(-c3ccccc3O)n2)nc1-c1ccccc1O
inactive: [1] 13.1% | [2] -4.55% | [3] -26.5% | [4] 4% | [5] 0.35% | [6] 4.5%

Cc1ccc(/C=C/C(=N/Nc2ccccc2)C(C)CN(C)C)cc1 (stereo unspecified)
inactive: [1] -3.2% | [2] -10.1% | [3] -3.25% | [4] -15.3% | [5] -1.35% | [6] -5%

CCCCCCCCCCCC(=O)Oc1c(Cl)cc(Cl)c(OC(=O)C(=O)Oc2c(Cl)cc(Cl)c(OC(=O)CCCCCCCCCCC)c2Cl)c1Cl
inactive: [1] -26.1% | [2] -21.9% | [3] -11.2% | [4] 16.9% | [5] -4.2% | [6] -19.9%

O=C1CCCNn2c(nc3ncccc3c2=O)N1
inactive: [1] 17.3% | [2] 37% | [3] 9% | [4] -20.6% | [5] 10.1% | [6] -41.1%

CC(=O)N/N=C/c1ccc([N+](=O)[O-])s1
inactive: [1] 13.3% | [2] 15.1% | [3] 33.3% | [4] -11.8% | [5] 3.55% | [6] 45.5%

Cc1nn(C(=O)CC(=O)Nc2ccccc2Cl)c(C)c1N=Nc1ccccc1Cl
inactive: [1] -11.3% | [2] 1.8% | [3] -29.1% | [4] 35.1% | [5] -8.55% | [6] -23.1%

CCN(CC)CCOc1ccc(/C=C(\C#N)c2ccc(OCCN(CC)CC)cc2)cc1
inactive: [1] 56.5% | [2] 28.6% | [3] 30.4% | [4] 56% | [5] 24.1% | [6] 18%

O=[N+]([O-])c1cccnc1Sc1ccccc1C1=NCCCN1
inactive: [1] -5.55% | [2] -12.3% | [3] -3.45% | [4] 19.9% | [5] -4.2% | [6] -4.1%

C/C(=C\C(=O)c1ccccc1)c1ccccc1
inactive: [1] 17.3% | [2] -5.8% | [3] -20.9% | [4] -16.6% | [5] 12.2% | [6] 57%

Fc1ccc(C(c2ccc(F)cc2)C(F)(F)F)cc1
inactive: [1] 8.65% | [2] -20.3% | [3] 24.9% | [4] 10.8% | [5] 13.7% | [6] 13.4%

Cc1ccc(/C(=C/CN2CC3CCC(CC3)C2)c2ccccc2)cc1
inactive: [1] -1.15% | [2] -4.5% | [3] 11.9% | [4] -14.3% | [5] 10.4% | [6] -13.8%
